GDH-TPI inh = GDH-TPI coupling enzyme inhibitors, primary screen, artefact control for M. tuberculosis FBA inhibitor project, biochemical, absorbance, full deck | GDH-TPI coupled enzyme counterscreen, NADH absorbance | inhibition, % at 4.8 µM | actives 1.2% (n = 360,000) | AID 588335, 2011; in the data active = inhibition above about 30%;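 also: 0% = DMSO wells and 100% = wells lacking the enzyme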
BH1578 lux ind = inducers of Vibrio cholerae quorum light production without autoinducers, primary screen, BH1578 luxS cqsA deficient, single point; actives 0.16% (n = 350,000); activation, % at 18.7 µM; V. cholerae BH1578 lux reporter, luminescence, 6 h; in the data active = activation mostly above about 9.7%, no sharp cut-off; inconclusive = no clear call, values can overlap the other calls; inactive = mostly below about 3.7%
Mtb UGM inh = M. tuberculosis UGM enzyme inhibitors, primary screen, biochemical, fluorescence polarization, single point. UDP-galactopyranose mutase (Mycobacterium tuberculosis (strain ATCC 25618 / H37Rv)), …. inhibition, % at 10 µM. purified UGM, fluorescence polarization probe displacement. actives 0.06% (n = 320,000); in the data active = inhibition above about 10%, passing the limit was not always enough; inconclusive = no clear call, values can overlap the other calls
FBA Mtb inh = Mtb FBA enzyme inhibitors, primary screen, biochemical, fluorescence, strain H37Rv. Fructose-bisphosphate aldolase (Mycobacterium tuberculosis (strain ATCC 25618 / H37Rv)), …. purified M. tuberculosis FBA, fluorescence read-out. inhibition, % at 1 µM. actives 2.3% (n = 360,000). AID 588726, 2011; in the data active = inhibition above about 27%;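 also: 0% = vehicle and 100% = reference inhibitor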
Target sequence (P9WQA3 whole entry, looked up): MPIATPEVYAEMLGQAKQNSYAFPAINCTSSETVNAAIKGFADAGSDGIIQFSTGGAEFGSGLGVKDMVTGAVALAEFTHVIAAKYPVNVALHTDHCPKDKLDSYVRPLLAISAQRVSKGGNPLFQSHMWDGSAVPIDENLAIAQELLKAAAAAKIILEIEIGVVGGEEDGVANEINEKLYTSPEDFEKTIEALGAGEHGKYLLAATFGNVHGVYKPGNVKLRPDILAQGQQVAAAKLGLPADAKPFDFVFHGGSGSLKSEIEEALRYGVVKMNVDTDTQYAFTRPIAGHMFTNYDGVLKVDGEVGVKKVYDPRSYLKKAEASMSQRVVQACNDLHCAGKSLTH
RecA splice inh = Mtb RecA intein splicing inhibitors, primary screen, biochemical, fluorescence, HTS. cell-free RecA intein splicing. inhibition, % (concentration not given with the values). actives 0.75% (n = 290,000); in the data active = inhibition above about 30%; inconclusive = no clear call, values can overlap the other calls;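 also: 0% = vehicle wells and 100% = reference inhibitor control wells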
Rv3671c inh = Rv3671c serine protease inhibitors, primary screen, biochemical, fluorescence polarization, M. tuberculosis H37Rv | inhibition, % at 5.96 µM | actives 0.048% (n = 320,000) | P9WHR9; in the data active = inhibition above about 38%;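 also: extracellular domain of Rv3671c used as enzyme; 0% = enzyme with DMSO and 100% = no enzyme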
GFP chromophore = counter-screen: blocks GFP chromophore formation, dose response, counter-screen, biochemical, fluorescence, homogeneous; cell-free GFP chromophore formation; actives 83% (n = 2,100); shares compounds with RecA splice inh; EC50, µM; call rule not given here
* = called active by the depositor; i = inactive; ? = inconclusive; . = no result shown. The list is not random: actives were taken first. Their share in the collection is about 4.1%.

SMILES	GDH-TPI inh	BH1578 lux ind	Mtb UGM inh	FBA Mtb inh	RecA splice inh	Rv3671c inh	GFP chromophore
O=C(O)COc1ccc(/C=N/n2c(COc3ccccc3)nc3ccccc3c2=O)cc1	-1.1	i	1.5	-2.0	-4.8	0.7	.
CCCOc1ccc(C(=O)NCc2cccnc2)cc1	5.3	i	0.4	1.9	1.6	2.8	.
CN1CCc2cc3c(c4c2C1Cc1ccccc1-4)OCO3 (configuration not stated)	10.4	-1.0	3.6	-2.0	54.7*	-46.2	0.869*
O=C1Nc2ccc(S(=O)(=O)N3CCCC3)c3cccc1c23	15.0	i	-0.1	6.1	-8.4	-3.9	.
Cc1[nH][nH]c(=O)c1C(c1ccc(-c2ccc(Cl)c(Cl)c2)o1)c1c(C)[nH][nH]c1=O	7.4	i	0.2	-4.0	97.1*	-26.2	0.66*
CCOC(=O)N(C)c1c(CC)nc2c(OCc3ccc(F)cc3)cccn12	1.8	i	.	-0.1	.	.	.
CCCCCCN(C(=O)CCl)c1ccccc1	-7.6	i	1.4	1.6	54.3*	1.5	19.4*
C/C(=N\NC(=O)Cc1cc(=O)[nH][nH]1)c1cccc([N+](=O)[O-])c1	-2.7	-0.3	1.4	-1.4	87.9*	-2.5	8.76*
O=C(O)COc1ccccc1/C=N/NC(=O)CNC(=O)c1ccc(F)cc1	15.2	i	2.1	-5.7	-2.8	8.1	.
CCC(C(=O)NCC1CCCO1)N(Cc1ccc(F)cc1)C(=O)CNS(=O)(=O)c1ccccc1 (configuration not stated)	2.3	-0.9	-1.6	7.6	-2.6	12.0	.
CC(C)CNC(=O)c1cccc2c(-c3cccc(C(N)=O)c3)coc12	-2.7	i	.	-0.1	.	.	.
N=C(N)SCc1cn(-c2ccccc2)nc1-c1ccc(Br)cc1	3.5	-0.3	.	-4.8	39.6*	.	20.5*
Cc1cc(=O)oc2cc(OCC(=O)N3CCOCC3)ccc12	12.7	-6.2	.	18.3	-6.4	.	.
CN(CC(=O)NCC1CCCCC1)CC(=O)Nc1ccc(F)cc1	8.4	i	4.5	0.1	.	3.0	.
Cc1cc(=O)n2[nH]c(-c3ccccc3)cc2n1	-5.8	i	0.0	26.7	-2.3	-5.4	.
O=C(NC1CCCCC1)C(c1cccnc1)N(C(=O)CCl)c1cccc(Cl)c1 (configuration not stated)	-6.7	2.4	2.1	1.6	78.8*	0.5	5.89*
CCC1CN(S(=O)(=O)c2ccc3c(c2)NC(=O)CC(=O)N3)c2cc(Cl)ccc2O1 (configuration not stated)	-5.9	-0.3	-1.0	0.5	0.3	0.9	.
CCOC(=O)c1c(-c2cccc([N+](=O)[O-])c2)cn2ccccc12	1.6	i	-0.8	-8.8	2.1	10.8	.
Cn1[nH]c(CSc2ccc(Cl)cc2)cc1=O	-8.6	-3.6	-2.3	-3.8	92.9*	-9.1	27.1*
CCOc1ccc(S(=O)(=O)Nc2cc(SCC(=O)O)c(O)c3ccccc23)cc1	9.4	-1.7	1.4	1.8	96.3*	.	8.86*
Cc1ccc(-c2c(C(=O)N/N=C/C3CC=CCC3)nnn2-c2nonc2N)cc1 (configuration not stated)	2.4	-0.2	2.6	1.1	0.4	-1.8	.
CN1/C(=C/C(=O)COC(=O)CN2C(=O)C3CC=CCC3C2=O)C(C)(C)c2ccccc21 (configuration not stated)	29.7	i	.	5.5	.	.	.
NS(=O)(=O)c1ccc(N=Nc2ccc(=O)[nH]c2O)cc1	2.2	-2.2	2.3	-25.0	72.6*	-44.8	10*
COc1ccc(NC(=O)/C=C/c2ccc(S(=O)(=O)N3CCOCC3)cc2)cc1	5.1	i	4.3	1.5	.	-5.2	.
C/C(=N/NC(=O)Cc1cc(=O)[nH][nH]1)c1ccc([N+](=O)[O-])cc1	8.1	-0.3	-0.4	-1.5	84.4*	-32.3	7.45*
SMILES	GDH-TPI inh	BH1578 lux ind	Mtb UGM inh	FBA Mtb inh	RecA splice inh	Rv3671c inh	GFP chromophore
COc1ccc(NC(=O)C(Cl)=C(Cl)Cl)cn1	-9.9	-1.0	.	-5.3	5.8	.	.
CC1=NN(CCC#N)C(=O)/C1=C/c1ccc(N(C)C)cc1	2.4	i	2.5	-25.7	48.2*	-11.4	10.7*
O=C(COC(=O)CNC(=O)C1CCCCC1)Nc1ccccc1	6.2	-0.5	-0.3	2.8	.	-0.2	.
O=C(CCl)N(CCc1ccccc1)CCc1ccccc1	6.1	-0.2	4.6	5.3	73.8*	5.8	20.1*
CCCCNC1C(CC)C(CCC)C(C#N)(C#N)C1(C#N)C#N (configuration not stated)	0.0	i	4.2	0.9	76.1*	0.9	12.1*
O=C(Nc1ccccc1)NN(C(=O)CCl)c1ccccc1	-1.5	-0.2	-0.9	0.9	67.8*	2.0	15.2*
O=C1C(Cl)=C(N2CCCCC2)C(=O)N1c1ccccc1Cl	6.0	-0.5	-0.2	1.8	76.7*	-5.7	6.17*
COC(=O)c1ccc(COC(=O)CNC(=O)C2CCCCC2)cc1	7.8	i	-3.3	3.4	.	-5.5	.
COc1ccc(C(=O)n2nnc3ccccc32)cc1Br	0.4	i	-1.5	3.8	34.5*	5.2	>38
O=C(NCc1cccnc1)c1cc(C(=O)NCc2cccnc2)cc([N+](=O)[O-])c1	3.5	5.9	.	-0.6	.	.	.
C/C(=N\NC(=O)CC#N)c1cc2ccccc2oc1=O	5.7	-0.4	-3.6	-1.0	86.2*	-8.3	12.9*
CCN(C(=O)c1c(C)cc(=O)oc1C)c1ccc2c(c1)OCO2	9.3	1.6	-0.6	0.2	3.4	6.1	.
O=C(Nc1ccc(-c2cn3ccsc3n2)cc1)C1CC1	3.5	i	-0.1	0.4	-3.1	8.2	.
